PubChem BioAssay AID602292 (National Center for Advancing Translational Sciences (NCATS), 2012)
Out of some 1,300 compounds screened, about 380 (29%) were called active. Another 37% or so got no clear call; they are omitted. This is one part of the list. Values without a mark were called inactive. Calls follow the shape of the dose curve; as a rule, active = well fitted inhibition curve with a large enough effect; inconclusive = small, poorly fitted or top-dose-only effect; inactive = flat fitted curve, though single readings scatter.

Target: Thyrotropin receptor (Homo sapiens) (UniProt P16473)
Sequence (P16473 whole entry, looked up): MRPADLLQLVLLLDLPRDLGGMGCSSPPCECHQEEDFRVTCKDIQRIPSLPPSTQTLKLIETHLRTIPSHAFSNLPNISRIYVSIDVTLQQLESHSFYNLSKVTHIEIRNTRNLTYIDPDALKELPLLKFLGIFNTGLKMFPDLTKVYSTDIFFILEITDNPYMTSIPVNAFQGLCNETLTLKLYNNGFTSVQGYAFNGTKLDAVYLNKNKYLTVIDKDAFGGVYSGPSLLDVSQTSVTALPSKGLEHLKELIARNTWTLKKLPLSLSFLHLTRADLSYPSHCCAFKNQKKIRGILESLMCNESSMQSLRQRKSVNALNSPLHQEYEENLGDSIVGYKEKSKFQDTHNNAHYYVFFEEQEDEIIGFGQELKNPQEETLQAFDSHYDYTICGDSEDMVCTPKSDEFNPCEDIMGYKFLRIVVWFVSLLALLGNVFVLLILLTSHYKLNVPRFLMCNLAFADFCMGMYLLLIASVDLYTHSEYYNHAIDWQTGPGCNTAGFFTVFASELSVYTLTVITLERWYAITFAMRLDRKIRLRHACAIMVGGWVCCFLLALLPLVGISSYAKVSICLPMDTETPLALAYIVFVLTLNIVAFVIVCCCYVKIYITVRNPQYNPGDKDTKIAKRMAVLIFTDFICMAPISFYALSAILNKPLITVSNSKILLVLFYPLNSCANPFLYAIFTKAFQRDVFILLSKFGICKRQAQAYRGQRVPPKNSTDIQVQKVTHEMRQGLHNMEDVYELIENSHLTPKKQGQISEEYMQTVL
Assay: qHTS for antagonists of the Thyroid Stimulation Hormone Receptor: Hit Validation in Primary Screen; also: nearly all actives have a fitted effect of over 80% in size;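 as to activity change, negative = inhibition: cells stimulated with TSH at EC80 of 4 nM during compound exposure; cAMP by competitive HTRF where cellular cAMP lowers the 665 nm FRET signal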
Conditions: TSHR-expressing cells, cAMP antagonist mode; series mostly up to 58 µM; activity change, negative = inhibition: at the top concentration
Excerpt: The thyroid-stimulating hormone receptor (TSHR) is a member of the 7 trans-membrane-spanning receptor (7TMR) family of cell surface receptors. TSHR-mediated hyperthyroidism is important in thyroid pathology. The development of small molecule antagonists of TSHR may lead to therapeutic approaches for TSHR-mediated hyperthyroidism caused by constitutively activating mutations or stimulating auto-antibodies associated with Graves' disease. Graves' disease is the leading cause of hyperthyroidism and is caused by autoantibodies that stimulate TSHR (TsAbs) causing thyroid growth and unregulated overproduction of thyroid hormones and existing treatments have liabilities (agranulocytosis). In addition, TSHRs are known to be expressed in multiple extrathyroidal tissues including bone, brain, kidney, testis, fat and cells of the immune system but the role of the TSHR in these tissues is not clear. Therefore, TSHR antagonists/inverse agonists could be used as probes of extrathyroidal TSHR function. Finally, TSHR inverse agonists, which are a subclass of antagonists that inhibit agonist-independent (or basal or constitutive) TSHR signaling, could be used to inhibit TSH-independent signaling in patients with recurrent or metastatic thyroid cancer who are receiving thyroid hormone to suppress TSH.
In collaboration between scientist from the NCGC and the NIDDK, a miniaturized HTRF high-throughput screen was developed. It's a cell based assay, where an anti cAMP antibody contains a fluorescent cryptate tag (excitation 337 nm; emission 620 nm) and the acceptor is cAMP-d2 (excitation 620 nm; emission 665 nm). When antibody and cAMP-d2 interact and are excited by a 337 nm light, a FRET occurs resulting in emission at 665 nm. The assay is competition between cAMP-d2 and cAMP (from the cell lysate). The homogeneous protocol allows for one step dispense after stimulation that is automation friendly. This is a hit validation assay using the primary screen format.
NIH Chemical Genomics Center [NCGC]
NIH Molecular Libraries Probe Centers Network [MLPCN]
Assay Provider: Marvin Gershengorn, NIDDK
1. 3ul of 200 TSHR freshly harvested cells/well are dispensed into a 1536 TC-treated white solid bottom plate.
2. Through pintool addition, 23nl of compounds and control in 100% DMSO are added to the plate.
3. Then 1ul of EC80 TSH (4nM final) is added to the plate.
4. Assay is incubated at 37 deg C for 2 hours.
5. 2ul of cAMP antibody diluted 1:20 in lysis buffer is added.
6. Immediately following, 2ul of d2 diluted 1:20 in HBSS is added seperately.
7. The assay is incubated for 30 minutes at ambient room temperature.
8. The result is obtained by using a ViewLux read-out with HTRF settings.
% is scaled to controls: 0 for no effect and ±100 for the full control effect; potency is read from the fitted curve at half-maximal effect.

Row | SMILES | Potency | activity change, negative = inhibition [%]
1 | Cc1ccc(C2(c3ccc(C)cc3)CC2C(=O)Nc2ccc([N+](=O)[O-])cc2O)cc1 (stereo not drawn) | 19 µM (active) | –
2 | CCOc1ccccc1-n1c(=S)sc2c(=O)n(-c3ccc(F)cc3)c(SCC(=O)O)nc21 | – | -3.34
3 | O=C(CSc1ccccn1)Nc1cccc2ccccc12 | – | -7.49
4 | O=C1C(SCCO)=C(SCCO)C(=O)c2ccccc21 | 3.38 µM (active) | –
5 | O=C(CSc1ncnc2ccccc12)c1ccc2c(c1)OCCO2 | 26.9 µM (active) | –
6 | N#Cc1cccc(NC(=O)COC(=O)c2cc(S(=O)(=O)Nc3ccccc3Cl)ccc2O)c1 | 12 µM (active) | –
7 | COc1cccc(NC(=S)N2CCCN(Cc3ccc(F)cc3)C2)c1 | – | -5.53
8 | Cc1ccccc1NC(=O)CCc1c(C)nn(-c2ccc(N3CCOCC3)nn2)c1C | – | -1.58
9 | O=S(=O)(Nc1ccc(O)c(Sc2nc3ccccc3s2)c1)c1cccc2ccccc12 | 37.9 µM (active) | –
10 | COc1ccc(-n2nc(C(=O)NCC(=O)Nc3cc(OC)c(OC)c(OC)c3)c3ccccc3c2=O)cc1OC | – | -8.07
11 | O=C(Nc1ccncc1)C1CCN(S(=O)(=O)c2cccc(C(F)(F)F)c2)CC1 | – | -5.39
12 | COC(=O)CN(c1ccc(C)cc1)S(=O)(=O)c1ccc2c(c1)n(C)c(=O)c(=O)n2C | – | -6.66
13 | O=C(c1ccc2c(c1)OCO2)N1CCN(S(=O)(=O)c2ccc(Cl)cc2)CC1 | – | -1.21
14 | O=C(CSc1nnc(-c2ccncc2)n1Cc1ccco1)Nc1nc(-c2ccccc2)cs1 | 21.3 µM (active) | –
15 | Cc1ccc(NC(=O)c2ccccc2NS(=O)(=O)c2ccc(F)cc2)cc1S(=O)(=O)N1CCCCC1 | 3.79 µM (active) | –
16 | CCCCc1c(C)nc2nc(SCc3ccc(Cl)cc3)[nH]n2c1=O | 21.3 µM (active) | –
17 | Cc1nc2ccccc2n1CC(=O)N/N=C\C=C\c1ccccc1 | – | -4.49
18 | Cc1cc(C)cc(OC(C)C(=O)NCCCn2ccnc2)c1 (stereo not drawn) | – | -1.84
19 | Nc1nnc(COc2ccc(Br)cc2Br)s1 | – | -5.73
20 | CCOC(=O)c1[nH]c2cc(OC)c(OC)cc2c1NC(=O)c1ccc2c(c1)OCO2 | – | -2.79
21 | Cc1[nH]n(-c2ccccc2)c(=O)c1N=Nc1c(O)cc(S(=O)(=O)N(C)C)c2ccccc12 | 8.49 µM (active) | –
22 | O=[N+]([O-])c1ccc(N=Nc2c(Cl)cc(O)cc2Cl)cc1 | 1.51 µM (active) | –
23 | Oc1c(Cl)cc(Cl)c(Cl)c1Cc1c(O)c(Cl)cc(Cl)c1Cl | 2.13 µM (active) | –
24 | COC(=O)CN1C(=O)COc2ccc(S(=O)(=O)N3CCCC3)cc21 | – | -2.77

Row | SMILES | Potency | activity change, negative = inhibition [%]
25 | CC1CCc2c(sc(NC(=O)c3ccco3)c2C(=O)O)C1 (stereo not drawn) | – | -15.3
26 | Cc1ccccc1-n1sc2cc(F)ccc2c1=O | 19 µM (active) | –
27 | CC(C)Oc1ccc(C(=O)Nc2ccc(Cl)c(S(=O)(=O)Nc3ccc(Cl)cc3)c2)cc1 | 21.3 µM (active) | –
28 | O=C(Nc1nnc(C(F)(F)F)s1)c1ccc(Br)s1 | 10.7 µM (active) | –
29 | Cc1ccccc1CS(=O)(=O)c1nnc([C@H](Cc2ccccc2)NC(=O)OC(C)(C)C)o1 | 37.9 µM (active) | –
30 | O=c1/c(=C/c2ccc(O)c([N+](=O)[O-])c2)sc2nc3ccccc3n12 | 3.79 µM (active) | –
31 | O=[N+]([O-])c1cc(Br)c(O)c(/C=N/Nc2nnnn2-c2cccc3ccccc23)c1 | 7.57 µM (active) | –
32 | CCn1nc(C)c(NC(=O)/C=C/c2ccc(OC)c(COc3ccc(Br)cc3)c2)c1C | – | -15.9
33 | CN(C)c1nc(=S)nc(NCc2ccccc2)[nH]1 | – | -3.2
34 | Clc1ccc2c(c1)-c1nnc(Br)n1-c1ccccc1S2 | 26.9 µM (active) | –
35 | Cn1c(CNC(=O)c2ccc(Cl)cc2)nnc1SCC(=O)NC1CCCC1 | – | -4.87
36 | CCCn1c(=O)c2[nH]c(C3CCCC3)nc2n(CCC)c1=O | – | -2.13
37 | CCOc1ccnc2c1c(=O)n(Cc1cc(OC)cc(OC)c1)c(=O)n2C | – | -3.23
38 | CC1=CC(=O)C(C(C)C)=C/C1=N/OS(=O)(=O)c1ccccc1 | 8.49 µM (active) | –
39 | O=C(COCc1cc(-c2cccs2)on1)NC1CCCCC1 | – | -10.5
40 | O=c1cc(C(F)(F)F)[nH]c2ccc(OC(F)(F)F)cc12 | 9.53 µM (active) | –
41 | O=C(c1cc(COc2cccc3cnccc23)on1)N1CCCC(CCCO)C1 (stereo not drawn) | 13.5 µM (active) | –
42 | CC1(C)CC(O)CC(C)(C)N1CC(O)COCc1ccccc1 (stereo not drawn) | – | -8.04
43 | COc1ccc(CC(=O)Oc2cc(C)ccc2C)cc1 | – | -12.9
44 | Cc1ccc(OCc2cc(C(=O)NCC3COCCO3)no2)cc1C (stereo not drawn) | – | -1.01
45 | COc1ccc(C(=O)c2ccccc2)c2c(O)ccc(C(=O)c3ccccc3)c12 | 12 µM (active) | –
46 | Cc1nn(Cc2ccc(Cl)cc2)c(C)c1NC(=O)c1noc2c1CCc1ccccc1-2 | 16.9 µM (active) | –
47 | CCOc1ccc(-c2csc(/C(C#N)=C\c3ccc(O)c([N+](=O)[O-])c3)n2)cc1 | 6.01 µM (active) | –
48 | CCn1nc([N+](=O)[O-])c(C(C#N)c2nc3cc(C(F)(F)F)ccc3s2)c(Cl)c1=O (stereo not drawn) | 2.69 µM (active) | –
